Test results taken from the supplement of paper PMC11732987, “Enantioselective OTUD7B fragment discovery through chemoproteomics screening and high-throughput optimisation” (Communications Chemistry, 2025).

How the values were obtained:
Test in all cases: log2 ratio of Biotin-Ahx-Ub-VS probe labelling (fragment/DMSO); higher = less target engagement (more negative = stronger competition), active = hit call of the paper (q ≤ 0.05, log2 ratio ≤ -1)
Conditions in all cases: compound concentration: 200 uM; treatment time: 3 h
[1] = biological target: T1, OTUD6B (UniProt Q8N6M0)
T1 sequence (whole entry): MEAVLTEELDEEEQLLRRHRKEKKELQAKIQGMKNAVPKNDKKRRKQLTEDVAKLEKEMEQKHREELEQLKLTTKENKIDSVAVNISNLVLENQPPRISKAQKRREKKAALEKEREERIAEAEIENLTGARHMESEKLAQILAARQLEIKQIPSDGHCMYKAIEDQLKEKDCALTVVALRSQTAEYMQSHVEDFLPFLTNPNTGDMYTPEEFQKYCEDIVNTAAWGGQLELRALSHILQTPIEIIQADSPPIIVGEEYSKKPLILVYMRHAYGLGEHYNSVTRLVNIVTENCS
In short: (§1)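 Each value is an average log2 ratio of fragment to vehicle, tested by unpaired t-test. The underlying Spectronaut label-free quantities were global-median-normalised, and only proteins with ≥2 unique peptides were included. Triplicate HEK293T lysate samples (495 µg) were exposed to fragment at 200 µM or vehicle for 3 h, then to Biotin-Ahx-Ub-VS at 0.5 µM final for 1 h, before NeutrAvidin enrichment of labelled DUBs, LysC and trypsin digestion, and diaPASEF LC-MS/MS.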

[2] = biological target: T2, OTUD7B (UniProt Q6GQQ9)
T2 sequence (whole entry): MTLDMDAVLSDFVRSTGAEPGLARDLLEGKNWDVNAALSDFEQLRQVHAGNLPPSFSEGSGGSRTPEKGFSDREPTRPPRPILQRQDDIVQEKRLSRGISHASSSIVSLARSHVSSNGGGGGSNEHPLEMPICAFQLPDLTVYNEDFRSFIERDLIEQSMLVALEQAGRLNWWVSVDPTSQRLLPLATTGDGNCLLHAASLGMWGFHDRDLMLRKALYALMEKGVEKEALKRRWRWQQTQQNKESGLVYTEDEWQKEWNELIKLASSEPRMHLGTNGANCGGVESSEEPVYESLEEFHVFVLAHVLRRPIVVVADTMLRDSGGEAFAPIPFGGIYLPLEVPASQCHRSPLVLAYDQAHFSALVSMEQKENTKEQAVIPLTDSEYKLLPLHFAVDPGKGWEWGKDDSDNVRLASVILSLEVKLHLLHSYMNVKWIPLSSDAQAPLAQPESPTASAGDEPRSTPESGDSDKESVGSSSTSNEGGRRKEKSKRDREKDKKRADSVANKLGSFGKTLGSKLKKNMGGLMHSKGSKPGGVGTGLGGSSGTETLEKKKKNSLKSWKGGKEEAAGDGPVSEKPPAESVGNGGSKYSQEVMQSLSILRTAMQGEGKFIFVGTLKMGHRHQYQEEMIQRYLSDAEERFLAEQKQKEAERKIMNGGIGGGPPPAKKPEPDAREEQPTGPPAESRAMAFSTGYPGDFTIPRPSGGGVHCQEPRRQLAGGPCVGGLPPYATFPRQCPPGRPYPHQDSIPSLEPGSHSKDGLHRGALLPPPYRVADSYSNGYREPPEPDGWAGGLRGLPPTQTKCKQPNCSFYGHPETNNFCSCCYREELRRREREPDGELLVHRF
In short: as §1

[3] = biological target: PRPF8 (UniProt Q6P2Q9)
In short: as §1

[4] = biological target: T3, PSMD7 (UniProt P51665)
T3 sequence (whole entry): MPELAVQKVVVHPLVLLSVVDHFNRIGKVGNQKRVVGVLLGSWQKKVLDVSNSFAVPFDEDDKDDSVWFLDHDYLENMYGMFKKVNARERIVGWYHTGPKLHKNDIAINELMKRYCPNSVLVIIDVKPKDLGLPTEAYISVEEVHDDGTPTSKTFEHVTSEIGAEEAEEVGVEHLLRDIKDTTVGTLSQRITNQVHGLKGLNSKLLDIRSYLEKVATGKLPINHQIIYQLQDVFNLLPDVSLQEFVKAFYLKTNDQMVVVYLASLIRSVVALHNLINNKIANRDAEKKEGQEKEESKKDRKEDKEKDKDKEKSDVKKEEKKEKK
In short: as §1

[5] = biological target: UCHL1 (UniProt P09936)
In short: as §1

[6] = biological target: T4, UCHL3 (UniProt P15374)
T4 sequence (whole entry): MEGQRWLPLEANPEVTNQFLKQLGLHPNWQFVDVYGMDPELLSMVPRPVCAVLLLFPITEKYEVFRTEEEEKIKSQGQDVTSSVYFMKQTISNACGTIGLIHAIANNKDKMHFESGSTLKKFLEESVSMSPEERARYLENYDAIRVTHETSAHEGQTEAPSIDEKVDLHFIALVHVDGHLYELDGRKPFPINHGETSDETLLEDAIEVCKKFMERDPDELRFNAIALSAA
In short: as §1

[7] = biological target: T5, UCHL5 (UniProt Q9Y5K5)
T5 sequence (whole entry): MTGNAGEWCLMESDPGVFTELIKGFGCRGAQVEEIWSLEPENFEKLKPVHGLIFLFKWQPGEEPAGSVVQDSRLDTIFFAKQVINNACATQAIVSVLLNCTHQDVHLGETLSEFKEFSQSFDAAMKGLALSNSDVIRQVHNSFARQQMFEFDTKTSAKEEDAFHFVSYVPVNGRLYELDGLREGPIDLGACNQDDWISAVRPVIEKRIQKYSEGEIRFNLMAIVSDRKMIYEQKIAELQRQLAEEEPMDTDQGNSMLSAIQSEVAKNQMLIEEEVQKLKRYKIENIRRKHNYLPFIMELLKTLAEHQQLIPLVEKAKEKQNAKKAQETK
In short: as §1

[8] = biological target: USP10 (UniProt Q14694)
In short: as §1

[9] = biological target: T6, USP15 (UniProt Q9Y4E8)
T6 sequence (whole entry): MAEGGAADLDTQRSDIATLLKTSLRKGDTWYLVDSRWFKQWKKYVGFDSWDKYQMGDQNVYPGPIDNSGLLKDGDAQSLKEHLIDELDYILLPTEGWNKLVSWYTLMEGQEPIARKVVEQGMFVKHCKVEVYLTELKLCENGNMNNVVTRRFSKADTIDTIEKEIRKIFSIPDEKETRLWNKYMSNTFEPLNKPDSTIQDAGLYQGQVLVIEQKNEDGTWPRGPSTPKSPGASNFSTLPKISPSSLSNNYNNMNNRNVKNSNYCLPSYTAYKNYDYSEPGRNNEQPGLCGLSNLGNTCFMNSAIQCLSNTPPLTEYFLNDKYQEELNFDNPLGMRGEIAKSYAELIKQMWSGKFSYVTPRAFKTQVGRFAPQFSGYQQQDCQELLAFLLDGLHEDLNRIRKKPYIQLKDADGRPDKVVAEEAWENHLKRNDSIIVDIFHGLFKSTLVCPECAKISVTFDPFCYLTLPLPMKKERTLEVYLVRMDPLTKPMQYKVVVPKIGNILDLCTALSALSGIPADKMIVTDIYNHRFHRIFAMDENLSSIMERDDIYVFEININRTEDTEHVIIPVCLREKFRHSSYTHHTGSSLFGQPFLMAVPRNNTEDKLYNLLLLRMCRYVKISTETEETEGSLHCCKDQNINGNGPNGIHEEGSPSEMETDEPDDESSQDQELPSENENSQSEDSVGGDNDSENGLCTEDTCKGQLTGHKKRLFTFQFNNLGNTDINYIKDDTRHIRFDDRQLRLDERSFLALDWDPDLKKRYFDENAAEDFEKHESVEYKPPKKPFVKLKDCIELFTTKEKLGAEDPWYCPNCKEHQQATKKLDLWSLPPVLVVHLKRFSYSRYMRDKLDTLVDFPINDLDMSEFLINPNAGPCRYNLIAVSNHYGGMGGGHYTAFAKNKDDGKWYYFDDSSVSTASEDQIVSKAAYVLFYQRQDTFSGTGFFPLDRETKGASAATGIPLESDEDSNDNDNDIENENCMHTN
In short: as §1

[10] = biological target: USP16 (UniProt Q9Y5T5)
In short: as §1

Measured: log2 ratio of Biotin-Ahx-Ub-VS probe labelling

Sequence of UCHL1 (P09936 whole entry, looked up): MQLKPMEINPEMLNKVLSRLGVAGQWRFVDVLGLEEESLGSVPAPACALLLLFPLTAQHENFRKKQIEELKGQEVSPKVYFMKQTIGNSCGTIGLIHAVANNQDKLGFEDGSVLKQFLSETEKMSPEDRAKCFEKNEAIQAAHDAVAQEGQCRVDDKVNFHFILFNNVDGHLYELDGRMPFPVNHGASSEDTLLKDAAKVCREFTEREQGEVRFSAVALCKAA
Sequence of USP10 (Q14694 whole entry): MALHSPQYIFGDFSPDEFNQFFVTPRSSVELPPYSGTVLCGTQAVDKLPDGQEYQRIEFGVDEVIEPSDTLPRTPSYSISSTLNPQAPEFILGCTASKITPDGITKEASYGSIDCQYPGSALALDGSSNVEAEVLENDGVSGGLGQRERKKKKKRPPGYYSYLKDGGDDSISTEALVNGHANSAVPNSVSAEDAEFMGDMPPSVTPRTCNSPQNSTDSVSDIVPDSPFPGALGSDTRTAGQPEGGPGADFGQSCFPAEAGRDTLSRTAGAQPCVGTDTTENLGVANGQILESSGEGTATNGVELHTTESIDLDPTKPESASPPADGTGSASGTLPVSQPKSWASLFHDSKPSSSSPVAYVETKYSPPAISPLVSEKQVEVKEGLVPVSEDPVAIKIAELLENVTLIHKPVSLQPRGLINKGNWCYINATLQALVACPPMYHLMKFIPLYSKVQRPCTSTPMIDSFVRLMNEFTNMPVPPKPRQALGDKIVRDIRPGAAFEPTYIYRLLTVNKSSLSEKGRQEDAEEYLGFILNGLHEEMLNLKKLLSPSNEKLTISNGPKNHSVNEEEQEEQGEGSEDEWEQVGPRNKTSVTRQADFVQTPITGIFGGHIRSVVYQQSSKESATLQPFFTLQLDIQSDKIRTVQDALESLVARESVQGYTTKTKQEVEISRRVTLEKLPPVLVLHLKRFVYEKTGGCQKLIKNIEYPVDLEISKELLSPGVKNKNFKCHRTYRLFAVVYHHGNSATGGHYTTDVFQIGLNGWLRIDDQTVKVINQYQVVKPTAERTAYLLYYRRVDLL
Sequence of USP16 (Q9Y5T5 whole entry, looked up): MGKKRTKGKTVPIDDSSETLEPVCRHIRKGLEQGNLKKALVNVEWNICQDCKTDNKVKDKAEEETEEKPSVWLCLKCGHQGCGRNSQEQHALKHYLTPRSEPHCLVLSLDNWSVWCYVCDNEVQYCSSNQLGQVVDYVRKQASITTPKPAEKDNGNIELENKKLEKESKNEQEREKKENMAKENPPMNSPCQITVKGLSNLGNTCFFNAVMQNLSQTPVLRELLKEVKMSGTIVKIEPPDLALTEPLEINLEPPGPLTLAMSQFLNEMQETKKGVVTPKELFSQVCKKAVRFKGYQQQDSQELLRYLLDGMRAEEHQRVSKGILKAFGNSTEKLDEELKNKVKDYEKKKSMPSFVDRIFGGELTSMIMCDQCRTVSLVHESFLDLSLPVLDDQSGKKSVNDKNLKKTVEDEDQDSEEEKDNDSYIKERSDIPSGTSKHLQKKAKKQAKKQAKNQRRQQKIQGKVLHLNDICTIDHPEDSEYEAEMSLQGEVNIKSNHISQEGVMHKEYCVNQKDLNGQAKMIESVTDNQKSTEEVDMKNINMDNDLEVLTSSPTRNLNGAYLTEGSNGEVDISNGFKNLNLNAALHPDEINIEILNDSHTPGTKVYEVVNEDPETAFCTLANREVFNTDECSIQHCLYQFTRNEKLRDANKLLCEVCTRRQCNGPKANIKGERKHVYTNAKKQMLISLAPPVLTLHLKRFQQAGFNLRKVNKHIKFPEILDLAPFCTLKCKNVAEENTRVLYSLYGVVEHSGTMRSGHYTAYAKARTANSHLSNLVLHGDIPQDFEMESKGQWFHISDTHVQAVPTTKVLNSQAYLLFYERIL

COc1cccc(CN(C)C(=O)CCl)c1
active: [5] -1.22
inactive: [1] -0.198 | [2] -0.364 | [3] -0.0045 | [4] -0.109 | [6] 0.229 | [7] -0.0244 | [8] -0.22 | [9] -0.251 | [10] 0.142
